The panel holds about 79,000 compounds, 15% with a hit somewhere; the sample as a whole holds those more often. Values without a mark were called inactive. Activity calls are given as the source filed them. No stated cut-off is given here; in the data, active means growth inhibition above about 70%; inactive means the rest.
Experiment: NCI Yeast Anticancer Drug Screen. Data for the rad50EPP+ strain (AID 151);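 further: 0% = growth of vehicle-treated control cultures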
Conditions: S. cerevisiae rad50 mutant strain, at 11.0 µM, active compounds read high
Summary of the method: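 Exposing the rad50EPP+ strain to each compound, growth was compared with vehicle-only cultures to give inhibition.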

| SMILES | growth inhibition |
| --- | --- |
| O=C1/C(=C/c2ccccc2)CCCC1CN1CCCCC1 (stereo not drawn) | 15% |
| C#CCN(Cc1ccc2nc(N)[nH]c(=O)c2c1)c1ccc(C(=O)NC(CCC(=O)O)C(=O)O)cc1 (stereo not drawn) | 44% |
| CCOC1(c2cccc([N+](=O)[O-])c2)c2ccccc2Oc2ccccc21 | 11% |
| O=C(O)CNC(=S)Nc1ccccc1 | -74% |
| N/C(=N/N=C/c1cc(Br)cc(Br)c1O)NO | -6% |
| C[Si](C)(C)/C=C/CCNC(C#N)c1ccccc1 (stereo not drawn) | -17% |
| CCCCCCCCCCCCCCCCOP(=O)(O)OCC(N)C(=O)O (stereo not drawn) | 80% (active) |
| CC1=C(C(=O)NCc2ccccc2)C(c2ccccc2)C(C(=O)NCc2ccccc2)=C(C)N1 | 3% |
| O=[N+]([O-])c1cc(S(=O)(=O)Nc2ccccc2)ccc1Nc1ccccc1 | 23% |
| COc1cc2ccnc(-c3c4ccccc4c(N)c4c(OC)c(OC)ccc34)c2cc1OC | 22% |
| CCOC(=O)C(Br)C(Br)c1ccccc1Cl (stereo not drawn) | 96% (active) |
| CCOC(=O)C1=C(C)NC(C)=C(C(=O)OCCNC(=O)c2ccc(N=[N+]=[N-])cc2)C1c1ccccc1C(F)(F)F (stereo not drawn) | 1% |
| Cc1cc(C)c(NC(=S)NC(=O)c2ccccc2)cc1C | -25% |
| CNCCCNc1c2ccccc2nc2cccc([N+](=O)[O-])c12 | 96% (active) |
| COc1c(O)c(C=O)c(Br)c(C=O)c1O | 75% (active) |
| Cc1c(C)c(C)c(CSC(=N)N)c(C)c1C | -79% |
| O=C(CSC(=S)N1CCCCC1)Nc1nc2c(s1)CCCC2 | 38% |
| CNC(=O)OCc1c(COC(=O)NC)c(-c2ccc(Cl)cc2)n2c1CCC2 | -16% |
| CC(=O)OC1CC2C(C)(C)C(=O)C=C[C@]2(C)C2CCC3(C)C(=CCC3[C@H](CO)C[C@H](O)C(=O)C(C)(C)O)[C@]12C (stereo partly drawn) | -39% |
| CCCCCCOC(=O)NCCOC(=O)Nc1ccccc1 | 11% |

| SMILES | growth inhibition |
| --- | --- |
| C[C](C)(C)[Ge]([O][Ge]([c]1ccccc1)[c]1ccccc1)([O][Ge]([c]1ccccc1)[c]1ccccc1)[C](C)(C)C | 5% |
| CCc1c(Cl)c(C)cc(O)c1Cl | 8% |
| Cc1nc(Nc2ccccc2[N+](=O)[O-])sc1C(=O)CC(=O)C(=O)Nc1c(C(C)C)cccc1C(C)C | 37% |
| O=[N+]([O-])c1cccc2nc3ccccc3c(NCCCn3ccnc3[N+](=O)[O-])c12 | 58% |
| CCCCCCC(O)CNCc1ccnc2ccc(OC)cc12 (stereo not drawn) | 4% |
| Cc1c2cccc(Sc3ccccc3)c2c2c3c(cccc13)[S+](c1ccccc1)C2 (stereo not drawn) | 39% |
| C=C1CCC(O)C/C1=C/C=C1\CCCC2(C)C1CCC2C(C)CCCC(C)C (stereo not drawn) | -22% |
| NC1=NNC2(C(N)=N1)c1ccccc1-c1ccccc12 | 2% |
| COc1cc2cc3c4cc(OC)c(OC)cc4cc[n+]3c(C)c2cc1OC | -21% |
| COC(=O)NC1C(C)OC(OC2C/C=C(/C)C3C=CC4C(OC5CC(OC6CC(O)C(OC7CC(O)C(OC)C(C)O7)C(C)O6)C(O)C(C)O5)C(C)CC(C)C4C3(C)/C(O)=C3\C(=O)OC4(CC(C)C(CO)=CC4/C=C\2C)C3=O)CC1(C)[N+](=O)[O-] (stereo not drawn) | 11% |
| O=C1CSC(c2cccc(Cl)c2)N1c1ccc(-c2ccc(-n3c(-c4ccccc4)nc4ccccc4c3=O)cc2)cc1 (stereo not drawn) | 8% |
| CCOC(=O)C(C(=O)OCC)=P(c1ccccc1)(c1ccccc1)c1ccccc1 | -2% |
| COc1ccc(N=CN(C)C)c(C)c1 | -62% |
| Cc1cc(S(=O)(=O)Nc2nnc3cnc4ccccc4n23)c(S)cc1Cl | -25% |
| O=C(Oc1ccc2c(c1)CN(Cc1ccccc1)CO2)c1ccccc1 | 4% |
| CN(C)[C@@H]1C(=O)C(C(N)=O)=C(O)[C@@]2(O)C(=O)C3=C(O)c4c(O)cccc4C[C@H]3C[C@@H]12 | 14% |
| O=[N+]([O-])c1ccc2c(c1)/C(=N/N=C1c3ccccc3Cc3ccccc31)c1cc([N+](=O)[O-])cc([N+](=O)[O-])c1-2 | 99% (active) |
| Cc1nc2c(Br)cc(Br)cc2c(=O)n1-c1ccccc1NC1OCC(O)C(O)C1O (stereo not drawn) | 17% |
| Cc1cc(N(CCOS(C)(=O)=O)CCOS(C)(=O)=O)ccc1C=Nc1ccc(-c2nc(Cc3ccccc3)sc2C)cc1 | 10% |

Same assay, conditions: S. cerevisiae rad50 mutant strain, at 33.0 µM, active compounds read high

| SMILES | growth inhibition |
| --- | --- |
| O=C1/C(=C/c2ccccc2)CCCC1CN1CCCCC1 (stereo not drawn) | 46% |
| C#CCN(Cc1ccc2nc(N)[nH]c(=O)c2c1)c1ccc(C(=O)NC(CCC(=O)O)C(=O)O)cc1 (stereo not drawn) | 29% |
| CCOC1(c2cccc([N+](=O)[O-])c2)c2ccccc2Oc2ccccc21 | 24% |
| O=C(O)CNC(=S)Nc1ccccc1 | -40% |
| N/C(=N/N=C/c1cc(Br)cc(Br)c1O)NO | 28% |
| C[Si](C)(C)/C=C/CCNC(C#N)c1ccccc1 (stereo not drawn) | -30% |
| CCCCCCCCCCCCCCCCOP(=O)(O)OCC(N)C(=O)O (stereo not drawn) | 98% (active) |
| CC1=C(C(=O)NCc2ccccc2)C(c2ccccc2)C(C(=O)NCc2ccccc2)=C(C)N1 | 3% |
| O=[N+]([O-])c1cc(S(=O)(=O)Nc2ccccc2)ccc1Nc1ccccc1 | 19% |
| COc1cc2ccnc(-c3c4ccccc4c(N)c4c(OC)c(OC)ccc34)c2cc1OC | 31% |
| CCOC(=O)C(Br)C(Br)c1ccccc1Cl (stereo not drawn) | 99% (active) |
| CCOC(=O)C1=C(C)NC(C)=C(C(=O)OCCNC(=O)c2ccc(N=[N+]=[N-])cc2)C1c1ccccc1C(F)(F)F (stereo not drawn) | 3% |
| Cc1cc(C)c(NC(=S)NC(=O)c2ccccc2)cc1C | -18% |
| CNCCCNc1c2ccccc2nc2cccc([N+](=O)[O-])c12 | 97% (active) |
| COc1c(O)c(C=O)c(Br)c(C=O)c1O | 95% (active) |
| Cc1c(C)c(C)c(CSC(=N)N)c(C)c1C | -59% |
| O=C(CSC(=S)N1CCCCC1)Nc1nc2c(s1)CCCC2 | 40% |
| CNC(=O)OCc1c(COC(=O)NC)c(-c2ccc(Cl)cc2)n2c1CCC2 | -25% |
| CC(=O)OC1CC2C(C)(C)C(=O)C=C[C@]2(C)C2CCC3(C)C(=CCC3[C@H](CO)C[C@H](O)C(=O)C(C)(C)O)[C@]12C (stereo partly drawn) | -39% |
| CCCCCCOC(=O)NCCOC(=O)Nc1ccccc1 | 17% |

| SMILES | growth inhibition |
| --- | --- |
| C[C](C)(C)[Ge]([O][Ge]([c]1ccccc1)[c]1ccccc1)([O][Ge]([c]1ccccc1)[c]1ccccc1)[C](C)(C)C | 1% |
| CCc1c(Cl)c(C)cc(O)c1Cl | 42% |
| Cc1nc(Nc2ccccc2[N+](=O)[O-])sc1C(=O)CC(=O)C(=O)Nc1c(C(C)C)cccc1C(C)C | 50% |
| O=[N+]([O-])c1cccc2nc3ccccc3c(NCCCn3ccnc3[N+](=O)[O-])c12 | 83% (active) |
| CCCCCCC(O)CNCc1ccnc2ccc(OC)cc12 (stereo not drawn) | 0% |
| Cc1c2cccc(Sc3ccccc3)c2c2c3c(cccc13)[S+](c1ccccc1)C2 (stereo not drawn) | 88% (active) |
| C=C1CCC(O)C/C1=C/C=C1\CCCC2(C)C1CCC2C(C)CCCC(C)C (stereo not drawn) | -8% |
| NC1=NNC2(C(N)=N1)c1ccccc1-c1ccccc12 | 44% |
| COc1cc2cc3c4cc(OC)c(OC)cc4cc[n+]3c(C)c2cc1OC | -20% |
| COC(=O)NC1C(C)OC(OC2C/C=C(/C)C3C=CC4C(OC5CC(OC6CC(O)C(OC7CC(O)C(OC)C(C)O7)C(C)O6)C(O)C(C)O5)C(C)CC(C)C4C3(C)/C(O)=C3\C(=O)OC4(CC(C)C(CO)=CC4/C=C\2C)C3=O)CC1(C)[N+](=O)[O-] (stereo not drawn) | 5% |
| O=C1CSC(c2cccc(Cl)c2)N1c1ccc(-c2ccc(-n3c(-c4ccccc4)nc4ccccc4c3=O)cc2)cc1 (stereo not drawn) | 9% |
| CCOC(=O)C(C(=O)OCC)=P(c1ccccc1)(c1ccccc1)c1ccccc1 | -1% |
| COc1ccc(N=CN(C)C)c(C)c1 | -34% |
| Cc1cc(S(=O)(=O)Nc2nnc3cnc4ccccc4n23)c(S)cc1Cl | -57% |
| O=C(Oc1ccc2c(c1)CN(Cc1ccccc1)CO2)c1ccccc1 | 6% |
| CN(C)[C@@H]1C(=O)C(C(N)=O)=C(O)[C@@]2(O)C(=O)C3=C(O)c4c(O)cccc4C[C@H]3C[C@@H]12 | 10% |
| O=[N+]([O-])c1ccc2c(c1)/C(=N/N=C1c3ccccc3Cc3ccccc31)c1cc([N+](=O)[O-])cc([N+](=O)[O-])c1-2 | 97% (active) |
| Cc1nc2c(Br)cc(Br)cc2c(=O)n1-c1ccccc1NC1OCC(O)C(O)C1O (stereo not drawn) | 20% |
| Cc1cc(N(CCOS(C)(=O)=O)CCOS(C)(=O)=O)ccc1C=Nc1ccc(-c2nc(Cc3ccccc3)sc2C)cc1 | 37% |
